Publication PMC7862700, “An all-to-all approach to the identification of sequence-specific readers for epigenetic DNA modifications on cytosine”

Legend:
Experiment in all cases: DAPPL (digital affinity profiling via proximity ligation, sequencing); 10 mM Tris-HCl pH 7.5, 50 mM NaCl, 1 mM DTT, 4% glycerol, room temperature, 30 min; GST-TFs on glutathione beads, 16-mer random dsDNA library, 0.1% formaldehyde crosslink after washing; high values mean tight binding
Details in all cases: protein: recombinant; tags: N-terminal GST; dsDNA, one strand shown
GABPA = target: T1, GABPA (Homo sapiens, UniProt Q06546 1-454)
T1 sequence: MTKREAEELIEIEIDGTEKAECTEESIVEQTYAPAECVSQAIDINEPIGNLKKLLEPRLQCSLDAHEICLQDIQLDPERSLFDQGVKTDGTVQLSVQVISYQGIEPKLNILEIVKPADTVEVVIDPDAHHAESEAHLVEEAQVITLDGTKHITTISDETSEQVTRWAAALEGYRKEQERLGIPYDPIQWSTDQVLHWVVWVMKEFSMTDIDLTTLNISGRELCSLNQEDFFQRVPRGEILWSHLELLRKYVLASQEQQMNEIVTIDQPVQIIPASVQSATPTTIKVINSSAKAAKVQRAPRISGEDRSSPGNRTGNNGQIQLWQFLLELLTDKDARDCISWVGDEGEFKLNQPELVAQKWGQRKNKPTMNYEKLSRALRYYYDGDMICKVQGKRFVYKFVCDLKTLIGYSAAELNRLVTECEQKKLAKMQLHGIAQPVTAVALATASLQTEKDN
In short: (§1)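 Binding signal is each hexamer's read frequency for a factor divided by its frequency in the tag-only sample. The factors were GST-fused human transcription factors from yeast, captured on glutathione beads, DNA-barcoded and pooled with that sample. Pools were incubated with 200 nmole of a random double-stranded 16-mer DNA library in Tris/NaCl/DTT/glycerol buffer at room temperature for 30 min, then washed, crosslinked with 0.1% formaldehyde, proximity-ligated with BsaI/T4 ligase (1 h, 37 °C), PCR-amplified and sequenced on an Illumina NextSeq500.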

ELF1 = ELF1 (Homo sapiens, UniProt P32519 1-619)
Sequence of ELF1 (P32519 whole entry): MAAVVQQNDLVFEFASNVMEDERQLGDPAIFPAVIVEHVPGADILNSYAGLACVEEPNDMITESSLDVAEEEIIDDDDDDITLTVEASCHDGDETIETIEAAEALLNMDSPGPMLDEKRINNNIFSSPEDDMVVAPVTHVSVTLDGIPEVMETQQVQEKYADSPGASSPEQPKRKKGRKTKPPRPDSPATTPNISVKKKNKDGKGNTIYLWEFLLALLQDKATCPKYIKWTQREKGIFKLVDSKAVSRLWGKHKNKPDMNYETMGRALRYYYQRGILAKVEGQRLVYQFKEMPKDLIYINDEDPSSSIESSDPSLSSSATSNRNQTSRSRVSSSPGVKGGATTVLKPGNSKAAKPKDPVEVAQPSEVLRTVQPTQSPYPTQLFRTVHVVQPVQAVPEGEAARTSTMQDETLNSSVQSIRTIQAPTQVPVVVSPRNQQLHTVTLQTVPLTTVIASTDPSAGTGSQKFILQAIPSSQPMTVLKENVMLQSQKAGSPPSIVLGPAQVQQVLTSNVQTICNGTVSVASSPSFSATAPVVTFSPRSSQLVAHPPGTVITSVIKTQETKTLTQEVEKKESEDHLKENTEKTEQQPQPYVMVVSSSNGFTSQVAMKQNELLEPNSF
In short: as §1

EHF = target: T2, EHF (Homo sapiens, UniProt Q9NZC4 1-300)
T2 sequence: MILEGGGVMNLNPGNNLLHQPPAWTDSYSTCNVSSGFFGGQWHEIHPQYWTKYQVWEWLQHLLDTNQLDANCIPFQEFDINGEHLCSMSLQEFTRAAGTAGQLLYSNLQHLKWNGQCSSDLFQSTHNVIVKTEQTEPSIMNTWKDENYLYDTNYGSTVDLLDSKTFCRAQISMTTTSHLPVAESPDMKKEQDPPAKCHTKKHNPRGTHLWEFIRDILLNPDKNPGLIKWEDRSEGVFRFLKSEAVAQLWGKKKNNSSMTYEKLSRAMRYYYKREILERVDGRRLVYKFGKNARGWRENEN
In short: as §1

ETV5 = ETV5 (Homo sapiens, UniProt P41161 1-510)
Sequence of ETV5 (P41161 whole entry): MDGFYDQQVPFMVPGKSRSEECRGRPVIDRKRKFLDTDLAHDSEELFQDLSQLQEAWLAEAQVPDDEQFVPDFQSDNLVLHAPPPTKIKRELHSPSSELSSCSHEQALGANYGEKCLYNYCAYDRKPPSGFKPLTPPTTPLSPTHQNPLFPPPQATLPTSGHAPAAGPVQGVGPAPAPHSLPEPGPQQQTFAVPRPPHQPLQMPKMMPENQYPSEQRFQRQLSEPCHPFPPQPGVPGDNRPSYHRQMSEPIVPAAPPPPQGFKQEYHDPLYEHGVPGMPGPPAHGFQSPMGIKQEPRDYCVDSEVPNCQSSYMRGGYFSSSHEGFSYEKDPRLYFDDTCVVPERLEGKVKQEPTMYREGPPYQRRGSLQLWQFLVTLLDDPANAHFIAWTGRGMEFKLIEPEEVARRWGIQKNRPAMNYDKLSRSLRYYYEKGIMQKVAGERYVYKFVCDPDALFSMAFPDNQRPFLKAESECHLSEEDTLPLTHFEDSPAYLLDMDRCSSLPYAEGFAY
In short: as §1

ELF4 = ELF4 (Homo sapiens, UniProt Q99607 1-663)
Sequence of ELF4 (Q99607 whole entry): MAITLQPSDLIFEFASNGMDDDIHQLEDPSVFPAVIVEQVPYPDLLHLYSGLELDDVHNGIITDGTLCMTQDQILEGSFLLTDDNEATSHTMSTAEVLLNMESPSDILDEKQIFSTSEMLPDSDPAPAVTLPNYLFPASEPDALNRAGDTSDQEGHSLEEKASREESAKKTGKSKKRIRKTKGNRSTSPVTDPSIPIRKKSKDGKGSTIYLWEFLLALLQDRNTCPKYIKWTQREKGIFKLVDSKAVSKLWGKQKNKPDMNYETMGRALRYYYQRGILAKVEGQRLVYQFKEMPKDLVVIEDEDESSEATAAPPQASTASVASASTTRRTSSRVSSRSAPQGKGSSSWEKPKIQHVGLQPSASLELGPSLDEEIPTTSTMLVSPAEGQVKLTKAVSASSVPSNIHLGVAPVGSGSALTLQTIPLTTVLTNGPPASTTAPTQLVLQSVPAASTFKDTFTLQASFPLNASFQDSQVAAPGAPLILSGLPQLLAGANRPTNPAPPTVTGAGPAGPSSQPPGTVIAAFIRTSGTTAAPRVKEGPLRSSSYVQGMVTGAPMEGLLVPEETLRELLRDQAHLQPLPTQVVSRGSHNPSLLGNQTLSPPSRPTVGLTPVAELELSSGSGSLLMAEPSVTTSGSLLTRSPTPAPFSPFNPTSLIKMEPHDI
In short: as §1

ELK4 = target: T3, ELK4 (Homo sapiens, UniProt P28324-2 1-405)
T3 sequence: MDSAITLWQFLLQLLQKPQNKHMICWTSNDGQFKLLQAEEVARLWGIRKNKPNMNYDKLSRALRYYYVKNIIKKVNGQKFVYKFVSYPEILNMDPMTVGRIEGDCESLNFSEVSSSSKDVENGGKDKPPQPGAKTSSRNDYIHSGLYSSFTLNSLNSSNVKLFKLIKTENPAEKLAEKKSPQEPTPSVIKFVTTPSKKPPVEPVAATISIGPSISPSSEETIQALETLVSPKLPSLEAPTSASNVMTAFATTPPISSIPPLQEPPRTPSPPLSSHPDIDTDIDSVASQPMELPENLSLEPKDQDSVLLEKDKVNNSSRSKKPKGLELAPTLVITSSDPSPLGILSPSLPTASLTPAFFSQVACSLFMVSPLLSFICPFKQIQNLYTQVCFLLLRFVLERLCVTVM
In short: as §1

ETV2 = target: T4, ETV2 (Homo sapiens, UniProt O00321 1-342)
T4 sequence: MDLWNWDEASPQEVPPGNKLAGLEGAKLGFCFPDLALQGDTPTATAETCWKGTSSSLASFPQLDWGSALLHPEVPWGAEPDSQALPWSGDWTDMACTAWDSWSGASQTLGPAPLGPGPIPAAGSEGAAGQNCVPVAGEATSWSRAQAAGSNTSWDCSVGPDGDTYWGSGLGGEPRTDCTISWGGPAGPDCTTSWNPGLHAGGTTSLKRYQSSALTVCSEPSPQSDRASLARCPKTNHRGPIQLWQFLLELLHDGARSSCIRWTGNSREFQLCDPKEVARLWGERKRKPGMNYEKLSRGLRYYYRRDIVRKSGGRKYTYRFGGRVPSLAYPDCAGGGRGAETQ
In short: as §1

ELF3 = target: T5, ELF3 (Homo sapiens, UniProt P78545 1-371)
T5 sequence: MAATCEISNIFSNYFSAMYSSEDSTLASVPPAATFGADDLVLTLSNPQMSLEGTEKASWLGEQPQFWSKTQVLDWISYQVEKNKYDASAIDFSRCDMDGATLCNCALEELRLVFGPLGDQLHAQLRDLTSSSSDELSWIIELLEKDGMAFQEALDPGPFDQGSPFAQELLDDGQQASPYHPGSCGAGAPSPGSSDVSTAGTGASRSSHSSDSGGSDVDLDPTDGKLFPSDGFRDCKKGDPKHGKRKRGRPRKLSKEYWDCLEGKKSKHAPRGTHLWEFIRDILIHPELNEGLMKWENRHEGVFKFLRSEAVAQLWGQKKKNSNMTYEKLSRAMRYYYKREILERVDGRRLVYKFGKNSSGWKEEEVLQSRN
In short: as §1

ETV3L = target: T6, ETV3L (Homo sapiens, UniProt Q6ZN32 1-361)
T6 sequence: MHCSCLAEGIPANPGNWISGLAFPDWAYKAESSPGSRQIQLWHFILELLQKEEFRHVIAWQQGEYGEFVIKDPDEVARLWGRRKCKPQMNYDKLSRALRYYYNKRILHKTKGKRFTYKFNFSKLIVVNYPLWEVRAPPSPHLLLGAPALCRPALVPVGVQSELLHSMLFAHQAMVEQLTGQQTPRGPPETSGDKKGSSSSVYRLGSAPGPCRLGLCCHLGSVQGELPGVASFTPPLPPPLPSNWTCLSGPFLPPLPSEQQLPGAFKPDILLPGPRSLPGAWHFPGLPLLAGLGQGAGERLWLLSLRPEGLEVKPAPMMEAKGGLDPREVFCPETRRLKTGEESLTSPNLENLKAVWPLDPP
In short: as §1

ETS2 = target: T7, ETS2 (Homo sapiens, UniProt P15036 1-469)
T7 sequence: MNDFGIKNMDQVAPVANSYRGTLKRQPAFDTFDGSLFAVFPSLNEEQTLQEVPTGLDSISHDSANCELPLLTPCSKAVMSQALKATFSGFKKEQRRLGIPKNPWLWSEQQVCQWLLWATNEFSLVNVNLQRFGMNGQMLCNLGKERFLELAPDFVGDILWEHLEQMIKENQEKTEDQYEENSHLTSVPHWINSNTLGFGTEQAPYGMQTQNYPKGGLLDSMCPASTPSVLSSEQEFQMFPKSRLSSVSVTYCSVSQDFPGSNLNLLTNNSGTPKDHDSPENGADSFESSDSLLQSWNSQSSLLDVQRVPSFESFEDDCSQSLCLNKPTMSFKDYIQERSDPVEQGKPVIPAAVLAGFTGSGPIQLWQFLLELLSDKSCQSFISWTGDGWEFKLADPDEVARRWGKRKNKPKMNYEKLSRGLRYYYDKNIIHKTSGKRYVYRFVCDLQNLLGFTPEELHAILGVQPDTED
In short: as §1

ETV7 = target: T8, ETV7 (Homo sapiens, UniProt Q9Y603 1-341)
T8 sequence: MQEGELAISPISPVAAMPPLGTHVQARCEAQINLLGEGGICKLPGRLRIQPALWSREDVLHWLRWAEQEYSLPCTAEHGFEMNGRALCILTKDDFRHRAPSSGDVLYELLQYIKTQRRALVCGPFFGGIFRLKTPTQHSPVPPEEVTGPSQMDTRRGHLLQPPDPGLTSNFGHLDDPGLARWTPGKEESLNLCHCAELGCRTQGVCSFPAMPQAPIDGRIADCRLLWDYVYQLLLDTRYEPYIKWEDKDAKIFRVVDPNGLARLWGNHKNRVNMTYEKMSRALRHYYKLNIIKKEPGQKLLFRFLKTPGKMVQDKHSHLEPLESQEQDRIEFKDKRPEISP
In short: as §1

ETV3 = target: T9, ETV3 (Homo sapiens, UniProt P41162-2 1-143)
T9 sequence: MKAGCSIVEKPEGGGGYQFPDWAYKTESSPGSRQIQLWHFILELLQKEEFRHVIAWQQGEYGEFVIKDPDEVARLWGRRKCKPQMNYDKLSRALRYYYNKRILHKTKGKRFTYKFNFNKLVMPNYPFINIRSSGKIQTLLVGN
In short: as §1

ELK1 = target: T10, ELK1 (Homo sapiens, UniProt P19419 1-428)
T10 sequence: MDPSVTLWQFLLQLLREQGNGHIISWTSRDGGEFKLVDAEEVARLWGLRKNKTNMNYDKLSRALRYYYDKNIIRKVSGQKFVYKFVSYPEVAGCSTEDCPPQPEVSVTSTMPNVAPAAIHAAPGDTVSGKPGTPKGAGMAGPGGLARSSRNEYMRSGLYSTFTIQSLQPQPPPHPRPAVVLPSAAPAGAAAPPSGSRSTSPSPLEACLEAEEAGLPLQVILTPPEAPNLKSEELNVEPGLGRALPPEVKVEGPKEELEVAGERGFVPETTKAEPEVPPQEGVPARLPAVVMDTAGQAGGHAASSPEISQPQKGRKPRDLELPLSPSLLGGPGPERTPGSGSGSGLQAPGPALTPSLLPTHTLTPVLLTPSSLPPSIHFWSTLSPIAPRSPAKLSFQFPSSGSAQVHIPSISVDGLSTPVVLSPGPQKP
In short: as §1

ERG = target: T11, ERG (Homo sapiens, UniProt P11308 1-479)
T11 sequence: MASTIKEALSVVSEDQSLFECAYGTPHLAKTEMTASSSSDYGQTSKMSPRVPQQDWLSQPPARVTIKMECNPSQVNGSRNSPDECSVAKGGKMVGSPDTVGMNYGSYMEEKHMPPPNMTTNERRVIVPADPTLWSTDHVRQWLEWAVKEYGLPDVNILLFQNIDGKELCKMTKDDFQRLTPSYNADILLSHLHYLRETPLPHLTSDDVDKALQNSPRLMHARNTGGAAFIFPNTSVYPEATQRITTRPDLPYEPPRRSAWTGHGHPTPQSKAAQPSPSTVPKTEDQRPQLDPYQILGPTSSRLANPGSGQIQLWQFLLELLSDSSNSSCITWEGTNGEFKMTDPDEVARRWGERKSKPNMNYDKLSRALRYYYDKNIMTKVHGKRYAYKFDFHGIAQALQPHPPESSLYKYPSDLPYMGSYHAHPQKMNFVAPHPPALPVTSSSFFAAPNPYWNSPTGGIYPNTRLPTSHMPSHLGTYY
In short: as §1

ERF = target: T12, ERF (Homo sapiens, UniProt P50548 1-548)
T12 sequence: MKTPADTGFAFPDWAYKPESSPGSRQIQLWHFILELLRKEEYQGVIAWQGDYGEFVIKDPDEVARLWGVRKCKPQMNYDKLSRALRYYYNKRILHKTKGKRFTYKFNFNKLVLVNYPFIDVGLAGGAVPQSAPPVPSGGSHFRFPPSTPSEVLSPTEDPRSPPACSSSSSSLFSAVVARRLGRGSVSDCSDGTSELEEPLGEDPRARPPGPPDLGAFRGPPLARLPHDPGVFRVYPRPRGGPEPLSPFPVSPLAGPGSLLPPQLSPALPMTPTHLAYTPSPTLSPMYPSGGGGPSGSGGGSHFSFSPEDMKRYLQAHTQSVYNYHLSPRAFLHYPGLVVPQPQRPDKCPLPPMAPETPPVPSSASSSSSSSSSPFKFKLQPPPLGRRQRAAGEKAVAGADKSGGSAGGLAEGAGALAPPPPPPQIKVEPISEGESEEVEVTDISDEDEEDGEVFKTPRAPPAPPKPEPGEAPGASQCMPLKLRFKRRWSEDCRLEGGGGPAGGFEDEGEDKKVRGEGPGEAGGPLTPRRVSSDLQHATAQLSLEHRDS
In short: as §1

Sequence	binding signal (GABPA)	binding signal (ELF1)	binding signal (EHF)	binding signal (ETV5)	binding signal (ELF4)	binding signal (ELK4)	binding signal (ETV2)	binding signal (ELF3)	binding signal (ETV3L)	binding signal (ETS2)	binding signal (ETV7)	binding signal (ETV3)	binding signal (ELK1)	binding signal (ERG)	binding signal (ERF)
CCAAGC	1.06 fold enrichment (6-mer frequency, TF over GST control)	1.04 fold enrichment (6-mer frequency, TF over GST control)	1.02 fold enrichment (6-mer frequency, TF over GST control)	1.09 fold enrichment (6-mer frequency, TF over GST control)	1.07 fold enrichment (6-mer frequency, TF over GST control)	1.03 fold enrichment (6-mer frequency, TF over GST control)	1.02 fold enrichment (6-mer frequency, TF over GST control)	1.2 fold enrichment (6-mer frequency, TF over GST control)	1.01 fold enrichment (6-mer frequency, TF over GST control)	1.03 fold enrichment (6-mer frequency, TF over GST control)	1.06 fold enrichment (6-mer frequency, TF over GST control)	1.03 fold enrichment (6-mer frequency, TF over GST control)			
CCCAAG	1.07 fold enrichment (6-mer frequency, TF over GST control)	1.06 fold enrichment (6-mer frequency, TF over GST control)		1.01 fold enrichment (6-mer frequency, TF over GST control)	1.03 fold enrichment (6-mer frequency, TF over GST control)			1.12 fold enrichment (6-mer frequency, TF over GST control)	1.01 fold enrichment (6-mer frequency, TF over GST control)	1 fold enrichment (6-mer frequency, TF over GST control)		1.03 fold enrichment (6-mer frequency, TF over GST control)	1.07 fold enrichment (6-mer frequency, TF over GST control)	1.04 fold enrichment (6-mer frequency, TF over GST control)	1.06 fold enrichment (6-mer frequency, TF over GST control)
